This note sets out measurements from PubChem BioAssay.

The target of the test is Calmodulin-1 (Homo sapiens) (UniProt P0DP23). The test is described as follows: small molecules binding calmodulin-1 with EGTA – biochemical, small-molecule microarray, Cy5-labelled CALM1, profiling panel (AID 1111).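 Also: labelled calmodulin applied in Tris saline Tween buffer holding calcium plus EGTA and DTT.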 Conditions: Cy5-CALM1 binding fluorescence, higher = more signal.
For the compound `CO[C@H]1COC(=O)CC=C[C@H](C)[C@H](OC)COC(=O)[C@@H](C)NC(=O)CC=C[C@@H]1C`, the composite z-score is -0.735.

For `C#CCCCON=C1C[C@@H](O)[C@@H](O)[C@@H]2[C@@H]3C(=O)N([C@@H](C)c4ccccc4)C(=O)[C@@H]3CC[C@@H]12`, the composite z-score is -0.172.

Compound `C=CC[C@@H]1C=C[C@H](ON=C(C)CCN2CCCc3nc(C)c(C)cc32)[C@@H](CO)O1` gave a composite z-score of -0.0351.

In turn, `CCOC(=O)[C@H](CC(C)C)NC(=O)CCC1CC(OC(=O)NCCc2ccc(F)cc2)CC2(CCCC(COC(=O)NCCOC)O2)O1` (stereo partly drawn) showed a composite z-score of 0.217.

Turning to `CC(CCC(=O)OC[C@H]1O[C@H](C#Cc2ccccc2)C=C[C@@H]1Oc1ccc(C)cc1)=NOC[C@@H](C)[C@H](OCc1ccccc1)C(C)C`, the composite z-score is -1.24.

Take `COc1ccc(O[C@H]2C=C[C@@H](c3ccccc3)O[C@@H]2CO)cc1`: the composite z-score is -0.329.

As for `CCOC(=O)CCN1C(=O)[C@H]2[C@H]3[C@H](O)[C@H](O)CC(=NOCC(C)C)[C@@H]3CC[C@H]2C1=O`, the composite z-score is -1.92.

`CO[C@H]1COC(=O)[C@H](CCSC)NC(=O)CC=C[C@@H](C)[C@H](OC)COC(=O)[C@@H](OCc2ccccc2)C=C[C@@H]1C` gave a composite z-score of -0.841.

Take `CC(CCC(=O)OC[C@H]1O[C@H](C#Cc2ccccc2)C=C[C@@H]1Oc1ccc(C)cc1)=NO[C@@H](C)c1cc(-c2c(C)cc(C)cc2C)no1`: the composite z-score was -0.413.

With `CC(C)[C@@H](OCc1ccccc1)[C@H](C)C=NO[C@H](C)c1cn([C@@H]2COC[C@H]2O)nn1`, the composite z-score is -0.219.

In the case of `CCOC(=O)CCN1C(=O)[C@H]2[C@H]3[C@H](O)[C@H](O)CC(=O)[C@@H]3CC[C@H]2C1=O`, the composite z-score worked out at 0.0068.

Consider `COC(OC)[C@@H](C)[C@H](OC)[C@@H](C)[C@H](OC)c1ccccc1`, for which the composite z-score was -1.15.

Compound `C=CC[C@@H]1C=C[C@H](ON=C(C)CCN2CCCCc3nc(C)c(C)cc32)[C@@H](CO)O1` returned a composite z-score of -0.937.

Regarding `CC(C)=CCCC(C)=CCON=C1C[C@@H](O)[C@@H](O)[C@@H]2[C@@H]3C(=O)N(Cc4ccc5c(c4)OCO5)C(=O)[C@@H]3CC[C@H]12`, the composite z-score is -0.588.

As to `COc1cccc([C@H]2Oc3ccc(OC)cc3C(=NOCC[C@@H]3C=C[C@H](OC(C)=O)[C@@H](COC(C)=O)O3)[C@@H]2O)c1`, the composite z-score is -0.547.

`COC(=O)[C@H](C)NC(=O)CCC1CC(OC(=O)NCc2ccc3c(c2)OCO3)CC2(CCCC(COC(=O)NCCC(C)C)O2)O1` (stereo partly drawn): the composite z-score was -0.107.

`O=C1[C@H]2CCn3c(=O)n(-c4ccccc4)c(=O)n3[C@H]2[C@H](O)[C@@H]2O[C@H]12` showed a composite z-score of -0.14.

For `C[C@]12CCC3c4ccc(OCC5CO5)cc4CCC3C1CC[C@@H]2O` (stereo partly drawn), the composite z-score turned out to be 0.964.

Compound `CCN1C(=O)[C@H]2[C@H]3[C@H](O)[C@H](O)CC(=NNC(=O)OCc4ccccc4)[C@H]3CC[C@H]2C1=O` registered a composite z-score of -0.307.

As for `CCN1C(=O)[C@H]2[C@H]3[C@H](O)[C@H](O)CC(=NOCC=C(C)CCC=C(C)C)[C@@H]3CC[C@H]2C1=O`, the composite z-score is -1.09.

In turn, `CCOC(=O)[C@H](Cc1ccccc1)NC(=O)CCC1CC(OC(=O)NCc2cccc3ccccc23)CC2(CCCC(COC(=O)NCCc3ccccc3OC)O2)O1` (stereo partly drawn) displayed a composite z-score of 0.38.

`CON=C1c2cc(OC)ccc2O[C@H](c2cccc(OC)c2)[C@H]1O` gave a composite z-score of -0.332.

Compound `CCOC(=O)[C@H](CC(C)C)NC(=O)CCC1CC(OC(=O)NCc2ccc3c(c2)OCO3)CC2(CCCC(COC(=O)NCCC(C)C)O2)O1` (stereo partly drawn) displayed a composite z-score of -0.344.
